Bioassay records as filed in PubChem.
This is a sample that favours compounds with a hit; in the whole collection about 7.5% have one here.
FMDV inh = foot and mouth disease virus antiviral activity; 1.2% of 410,000 active; FMDV antiviral cell-based qHTS; Potency, µM (series often up to 57.9 µM), actives largely listed as inhibitors; calls by dose curve; tested in HEK293T cells; note: read-out not given here; nearly all actives have a fitted effect of over 45% in size
HCMV antiviral = inhibitors of human cytomegalovirus; 4.5% of 410,000 active; HFF cells, HCMV-luciferase reporter, 72 h; active compounds read low; activity change, negative = inhibition, % at 57.5 µM; in the data active = activity change below about -60%; inconclusive = no clear call, values can overlap the other calls; inactive = above about -39%
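After 16 h attachment at 37C, HFF cells received test compound and HCMV-luciferase (1 PFU/cell); reporter luminescence read 72 h later, data normalized against buffer-only and known inhibitor Salinomycin.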
HCV inh = inhibitors of hepatitis C virus infection; 3.4% of 340,000 active; Potency, µM (highest dose often 41.8 µM), usual class: inhibitors; Huh7.5.1 HCVcc-Cre infection, luciferase reporter, 44 h
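Luciferase read-out (15 sec integration) after a 15 min room-temperature substrate step quantifies HCVcc-Cre infection. Cells, 1,000 per well, had compound added 4 h post-plating, then virus at ~0.5 moi, and were cultured 44 h.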
Vaccinia Venus = inhibitors of vaccinia virus (Venus reporter); 0.46% of 330,000 active; Vaccinia virus Venus reporter expression, fluorescence; Potency, µM (doses to about 36.5 µM), hits mostly inhibitors; calls by dose curve; tested in A549 cells; note: nearly all actives have a fitted effect of over 30% in size
FBPA Giardia inh = inhibitors of Giardia lamblia fructose-1,6-bisphosphate aldolase; purified Giardia FBPA; Potency, µM (titrated, usually from 59.6 µM), hits mostly inhibitors; 0.71% of 290,000 active; note: nearly all actives have a fitted effect of over 55% in size
Target sequence (A8B2U2 whole entry, looked up): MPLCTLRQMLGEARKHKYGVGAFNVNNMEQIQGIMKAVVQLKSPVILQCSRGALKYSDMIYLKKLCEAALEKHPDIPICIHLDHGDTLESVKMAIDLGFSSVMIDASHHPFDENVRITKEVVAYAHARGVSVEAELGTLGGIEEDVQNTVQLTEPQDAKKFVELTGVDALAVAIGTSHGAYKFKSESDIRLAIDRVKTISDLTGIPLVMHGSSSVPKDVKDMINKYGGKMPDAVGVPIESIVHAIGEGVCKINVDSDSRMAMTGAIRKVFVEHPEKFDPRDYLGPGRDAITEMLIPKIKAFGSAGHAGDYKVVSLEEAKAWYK
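40 nM FBPA preincubated 10 min at RT with compound (up to 57.5 uM final), then substrate plus GAPDH/TPI/NAD/arsenate coupling and diaphorase/resazurin added. Fluorescence read after 20 min at RT, 525/598 nm.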
VACV mCherry inh = vaccinia inhibition (mCherry reporter); Vaccinia virus mCherry reporter infection, fluorescence; Potency, µM (series often up to 36.5 µM), actives largely listed as inhibitors; 0.63% of 310,000 active; AID 720579; calls by dose curve; tested in A549 cells; note: nearly all actives have a fitted effect of over 35% in size
Of the large screens only hits and unclear results are named; the others gave an inactive call; ! = not active in a repeat. Unless noted, calls come from the whole dose curve; as a rule, active = well fitted curve in the direction sought with a large enough effect; inconclusive = small, poorly fitted or top-dose-only effect, or another doubt; inactive = no such curve, though single readings can be large; an effect the other way counts as inactive or inconclusive.

COC(=O)c1ccc(C2c3[nH]c4ccccc4c3C[C@H]3C(=O)N(C4CCN(Cc5ccccc5)CC4)CC(=O)N23)cc1 (stereo partly drawn)	HCV inh 10µM (no result: Vaccinia Venus, VACV mCherry inh)
COc1cccc(CN(C)C(=O)CNC(=O)c2ccc(-c3ccccc3)cc2)c1OC	FMDV inh inconclusive, HCMV antiviral -71, HCV inh 3.2µM
COc1ccccc1NC(=O)c1c([N+](=O)[O-])c(C(C)(C)C)nn1C	HCMV antiviral -68
COc1cccc(CCC2C(=O)CCCC2=O)c1	HCV inh inconclusive (no result: FBPA Giardia inh)
O=c1c2c3c(sc2n(CCN2CCOCC2)c(=O)n1Cc1ccco1)CCCCC3	HCMV antiviral -95.5, HCV inh 10µM (no result: Vaccinia Venus, VACV mCherry inh)
Oc1cc(NCCc2cccnc2)cc2cccnc12	FMDV inh inconclusive, HCMV antiviral -74 (no result: HCV inh, Vaccinia Venus, FBPA Giardia inh, VACV mCherry inh)
COc1cc(OC)cc(-c2nnc(SCC(=O)N3CCC(C)CC3)o2)c1	FMDV inh inconclusive (no result: HCV inh, FBPA Giardia inh)
COc1ccc(CNc2ccc(Cl)cc2)cc1Cn1ccnc1	FMDV inh inconclusive, HCV inh inconclusive
COc1cccc(CN(C)C(=O)CCN(c2ccccc2)S(=O)(=O)c2ccc(C)cc2)c1OC	HCV inh 11µM (no result: FBPA Giardia inh)
CN(CC(=O)Nc1ccccc1Br)C(=O)c1cccnc1Nc1cccc(C(F)(F)F)c1	FMDV inh inconclusive (no result: HCV inh, FBPA Giardia inh)
O=C(Nc1ccc(Br)cc1F)c1ncoc1-c1ccco1	none (no result: HCV inh, FBPA Giardia inh)
COc1ccc(-c2c(C)nn3c(N4CCCCCC4)cc(C)nc23)cc1OC	HCMV antiviral -61, HCV inh 11µM, VACV mCherry inh inconclusive
CCOC(=O)N1CCN(C(=O)c2cc3c(s2)-c2ccc(Cl)cc2S(=O)(=O)C3)CC1	FMDV inh inconclusive, HCMV antiviral -62 (no result: Vaccinia Venus, VACV mCherry inh)
CCOc1ccccc1NC(=O)C1CCCN1S(=O)(=O)c1ccc2c(c1)C(C)(C)C(=O)N2C (stereo not drawn)	none (no result: HCV inh, FBPA Giardia inh)
CCN(CC)CCNC(=O)C(=O)NCC(c1cccnc1)N1CCN(c2ccccc2)CC1 (stereo not drawn)	none (no result: HCV inh, FBPA Giardia inh)
COc1cccc(C(C)(O)c2nc(-c3ccc(N(C)C)cc3)cs2)c1 (stereo not drawn)	HCMV antiviral -73.7 (no result: HCV inh, FBPA Giardia inh)
COc1ccc(OCCSc2nc3ccccc3n2CC(=O)O)cc1	none
COc1ccc(-c2ccccc2)cc1NC(=O)[C@@H]1O[C@H](CO)[C@H](O)[C@H](O)[C@H]1O	none (no result: HCV inh, FBPA Giardia inh)
COc1cccc(C(C)(O)c2nc(-c3ccccc3)cs2)c1 (stereo not drawn)	HCMV antiviral inconclusive (no result: HCV inh, FBPA Giardia inh)
Cn1c2ccc(F)cc2c2nnc(SCCN3CCCCC3)nc21	HCMV antiviral -86!, HCV inh 11µM
C[C@H](CO)N1C[C@H](C)[C@@H](CN(C)S(=O)(=O)c2cccs2)Oc2c(NC(=O)C3CC3)cccc2C1=O	none (no result: FBPA Giardia inh)
O=C(CCl)Nc1cc(S(=O)(=O)N2CCCCCC2)ccc1Cl	FMDV inh inconclusive, HCMV antiviral -64, HCV inh 35µM, Vaccinia Venus inconclusive, VACV mCherry inh inconclusive
CN(C)CCN(C(=O)c1cccc2ccccc12)c1nc2cc3c(cc2s1)OCO3	HCMV antiviral -112, HCV inh 10µM, FBPA Giardia inh inconclusive
Cc1[nH][nH]c(=O)c1C(c1ccc(Br)cc1)c1c(C)[nH][nH]c1=O	none
O=c1c2c3c(sc2n(CCN2CCCCC2)c(=O)n1Cc1ccco1)CCCCC3	HCV inh inconclusive (no result: Vaccinia Venus, VACV mCherry inh)
Cc1nn(-c2ccccn2)c2c1-c1nc(N)ncc1CC2	FBPA Giardia inh 16µM
O=[N+]([O-])c1cc(S(=O)(=O)N2CCCCCC2)ccc1Cl	HCMV antiviral inconclusive, HCV inh 11µM
CC(=O)CSc1ccc(-c2nc3ccccc3[nH]2)cn1	HCV inh inconclusive
O=C(Nc1nc(-c2ccc3ccccc3c2)cs1)c1ccc(N2C(=O)CCC2=O)cc1	FMDV inh inconclusive, HCMV antiviral -71, Vaccinia Venus inconclusive, VACV mCherry inh inconclusive
COC(=O)c1ccc(-c2ccc(C(c3c(C)[nH][nH]c3=O)c3c(C)[nH][nH]c3=O)o2)cc1	HCMV antiviral inconclusive, FBPA Giardia inh 4.5µM
